How the values were obtained:
Settings in all cases: concentration: 1 μM, replicates: in singlicate; n = 1
DMPK2 = test system: T1, DMPK2
T1 construct: gene CDC42BPG

DMPK = test system: DMPK
DRAK1 = test system: T2, DRAK1
T2 construct: gene STK17A

DRAK2 = test system: T3, DRAK2
T3 construct: gene STK17B

DYRK1A = test system: DYRK1A
DYRK1B = test system: DYRK1B
DYRK2 = test system: DYRK2
EGFR = test system: EGFR
EIF2AK1 = test system: EIF2AK1
EPHA1 = test system: EPHA1
EPHA2 = test system: EPHA2
EPHA3 = test system: EPHA3
EPHA4 = test system: EPHA4
EPHA5 = test system: EPHA5
EPHA6 = test system: EPHA6
EPHA7 = test system: EPHA7
EPHA8 = test system: EPHA8
EPHB1 = test system: EPHB1
EPHB2 = test system: EPHB2
EPHB3 = test system: EPHB3
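Also: KINOMEscan kinase panel screen.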

Structure (SMILES)	%Inh (DMPK2)	%Inh (DMPK)	%Inh (DRAK1)	%Inh (DRAK2)	%Inh (DYRK1A)	%Inh (DYRK1B)	%Inh (DYRK2)	%Inh (EGFR)	%Inh (EIF2AK1)	%Inh (EPHA1)	%Inh (EPHA2)	%Inh (EPHA3)	%Inh (EPHA4)	%Inh (EPHA5)	%Inh (EPHA6)	%Inh (EPHA7)	%Inh (EPHA8)	%Inh (EPHB1)	%Inh (EPHB2)	%Inh (EPHB3)
O=C(Nc1n[nH]c2cc(-c3ccsc3)ccc12)C1CC1 [SB-732932]	0%	0%	17%	0%	0%	12%	28%	0%	0%	3%	0%	13%	0%	3%	6%	0%	0%	0%	0%	7%
O=C(Nc1n[nH]c2nc(-c3ccco3)c(Br)cc12)C1CCN(Cc2ccccc2)C1.O=C(O)[C@H](O)[C@@H](O)C(=O)O (stereo not shown) [SB-742034]	0%	0%	11%	13%	22%	0%	32%	1%	33%	0%	0%	16%	1%	6%	0%	7%	0%	7%	17%	11%
COc1ccc(Nc2nccc(N3CCC(NC(=O)c4cc5ccccc5s4)C3)n2)cc1 (stereo not shown) [GSK1379738]	7%	0%	0%	0%	15%	0%	0%	0%	0%	17%	0%	0%	8%	0%	1%	7%	13%	20%	12%	11%
Cc1ccc(NC(=O)c2ccc(Cl)cc2)cc1-c1ccc(C(=O)Nc2ccncc2)cc1 [GSK1398467]	0%	0%	5%	0%	4%	0%	0%	33%	0%	19%	9%	81%	11%	0%	0%	4%	18%	19%	7%	8%
Cc1cccc2c(-c3ccncn3)c(-c3ccc(F)cc3)nn12 [GW515532]	24%	0%	0%	0%	23%	0%	13%	47%	0%	16%	0%	0%	2%	0%	21%	0%	13%	1%	0%	2%
Cl.Cl.Cl.N#Cc1ccc(CCNc2nccc(-c3cccc(CN4CCNCC4)c3)n2)cc1 [GSK2137462]	41%	10%	0%	0%	0%	0%	24%	11%	2%	19%	8%	14%	13%	0%	3%	9%	14%	18%	0%	15%
COc1ccc(Nc2nccc(-c3ccc(NC(=O)c4cc5cc(F)ccc5[nH]4)cc3)n2)cc1 [GSK1229496]	4%	0%	69%	19%	14%	0%	0%	14%	0%	0%	1%	1%	0%	0%	0%	0%	10%	3%	0%	0%
COc1cccc(NC(=O)Nc2ccc(C)c(-c3ccc(C(=O)Nc4ccncc4)cc3)c2)c1 [GSK1398474]	5%	0%	0%	9%	9%	43%	22%	17%	7%	20%	1%	5%	15%	2%	13%	13%	25%	10%	4%	18%
CNc1nc(-c2ccc3c(N)n[nH]c3c2)cc(N2C[C@@H](C(=O)NC3CCCCC3)OC[C@H]2C)n1 [GSK2375584]	11%	0%	39%	2%	7%	0%	0%	24%	0%	14%	0%	0%	8%	0%	1%	8%	13%	7%	0%	11%
CCn1c(-c2c(N)noc2C)nc2cnccc21 [SB-737856]	99.8%	0%	0%	0%	30%	0%	4%	24%	3%	0%	15%	0%	29%	7%	21%	14%	33%	12%	0%	26%
CC(=O)c1c(C)c2cnc(Nc3ccn(C)n3)nc2n(C2CCCC2)c1=O	1%	0%	0%	0%	13%	0%	0%	5%	0%	4%	0%	0%	0%	0%	0%	0%	0%	0%	15%	0%
